Experimental findings from ChEMBL document CHEMBL4513216, “Probing the Open Global Health Chemical Diversity Library for Multistage-Active Starting Points for Next-Generation Antimalarials” (ACS Infect Dis, 2020) are described below.

The whole screen tested about 69,000 compounds, of which about 8,600 (12%) showed an effect of 50% or more. The sample holds strong results, similar compounds and a random draw of the others, so the mix is not that of the screen.

The subject of this assay is Plasmodium berghei. As to the kind of experiment: Screen against P. berghei liver stage (PbLuc), transformed with Luciferase, at 10uM. The format is functional, HepG2. Conditions: tested at 10 uM.
As to `CCC(O)CN1CCN(C(=O)CN(C)c2ccc(Cl)cn2)CC1` (configuration not stated), the INHIBITION is listed as 3.03%.
The result for `Cc1nc(C2CCCN2CC(=O)N2CCc3ccccc32)no1` (configuration not stated) reads 46.2%.
As for `CC(C)Cc1nc(CN2CCC(NC(=O)c3cccs3)CC2)no1`, the INHIBITION worked out at 24.2%.
The result for `CN(C)c1cc(C(=O)N2CCCN(c3cccnn3)CC2)ccn1` reads 38.7%; that for `CC(NC(=O)NCCCN1CCc2ccccc2C1)c1nncn1C` (configuration not stated), -120%.
For `Cn1cc(CNCC2Cn3nnc(-c4ccccc4)c3CO2)cn1` (configuration not stated), the INHIBITION is on record as 62%.
As to `CN(C)Cc1cncc2c1CCN(CC(=O)N(C)C)C2`, the INHIBITION is reported as 72%.
The result for `CCC(CC)NC(=O)Cn1cc(-c2ccccc2)cn1` reads 48.4%.
The result for `COc1ccc(CN2CCc3nc4ccsc4c(=O)n3CC2)c(C)c1C` reads 92.9%; that for `CNC(=O)c1sc2ccccc2c1CC1CCCCN1Cc1ncc[nH]1` (configuration not stated), 42.2%; that for `Cc1ccccc1CN(CCN(C)C)Cc1ccc(O)c(C(=O)O)c1`, 29.2%.
The result for `Cn1nc(-c2ccccc2)c(Cl)c1C(=O)O` reads 46.1%.
As for `CN1C(=O)C2(CCN(S(C)(=O)=O)CC2)c2cc(F)ccc21`, the INHIBITION turned out to be 17.7%.
In the case of `O=C(C1CCCCC1)N1CCCC([C@@H]2C[C@H](C(F)F)n3ncnc3N2)C1` (some centres not stated), the INHIBITION amounted to 25.26%.
The result for `COc1ccc(NC2(C(=O)N3CCCn4cncc4C3)CCCC2)cc1` reads 18.5%.
The result for `O=C(c1ccnnc1)N1C[C@@H]2OCCN(CCN3CCCC3)[C@@H]2C1` reads 11.9%; that for `N#CC1(C(=O)N2C[C@H](Nc3ncccn3)[C@@H](C3CC3)C2)CCOCC1`, -28.4%; that for `CN(C(=O)c1cc(Cl)c[nH]1)C1CCN(c2ccccn2)CC1`, 50.4%.
As to `Cc1ccc2nc(NCCCN3CCCCCC3=O)n(C)c(=O)c2c1`, the INHIBITION is 8.97%.
On to `CN(C(=O)Cn1nc(-c2ccc(Br)cc2)ccc1=O)C1CCS(=O)(=O)C1` (configuration not stated), for which the INHIBITION is given as -29.2%.
In the case of `CNC(=O)c1nc(CC(=O)Nc2cccc(C(F)(F)F)c2)no1`, the INHIBITION was -2.61%.
The result for `Cc1nccn1CC1CCN(C(=O)c2cccs2)CC1` reads 14.2%.
The result for `Cc1c(Cl)cccc1OCC(=O)NC1(C#N)CCSC1` (configuration not stated) reads 87.2%.
The result for `O=C(c1ccco1)N1CC[C@@H]2CN(C3CCOCC3)CCO[C@@H]2C1` reads 22.2%; that for `CCn1cnnc1CNC(=O)N1CCC(C)CC1`, -13.5%.
For the molecule `Cc1cc2ccccc2n1CCC(=O)NCCS(C)(=O)=O`, the INHIBITION was determined as 0.426%.
Turning to `CC1=C(c2ccc(C(C)C)cc2)S(=O)(=O)N=C1N1CCc2ccccc21`, the INHIBITION worked out at 49%.
On to `Cc1nnc(N2C[C@@H](Oc3ccccn3)[C@H]3OCCC[C@H]32)s1`, for which the INHIBITION amounted to -23.8%.
The result for `OCCN1CCN(Cc2coc(-c3ccccc3Cl)n2)CC1` reads -113%.
Take `CC(C)C(CNC(=O)CCn1cncn1)N1CCc2ccccc2C1` (configuration not stated): the INHIBITION is 60.5%.
The result for `Cc1ccc(N2CCN(C(=O)COc3nccc(C)n3)CC2)nn1` reads 50.5%.
The result for `O=C(c1ccc(Br)o1)N1CCN(Cc2ccc(F)cc2)CC1` reads 62.5%; that for `Cc1nn(C)cc1CN(Cc1ccccn1)Cc1ccccc1Cl`, 48%.
The result for `Cc1nc(CN2CCC(C(=O)O)(n3ccc(-c4ccco4)n3)CC2)co1` reads 5.14%; that for `CC(C)NC(=O)c1nnn(-c2ccccc2)c1C1CC1`, -65.5%; that for `COc1ccc(C[C@H]2CN(C3CCOCC3)CC[C@H]2OCC2CC2)cc1`, -24.5%.
Turning to `Cn1nc(C(=O)NCc2ccc(OC3CCCCC3)nc2)ccc1=O`, the INHIBITION came out at 47.7%.
The result for `COc1cccc(CC(=O)N2CCC(Cc3nnc(SC)n3C)CC2)c1` reads 31.3%.
As to `CCc1nc(-c2ccc(NC(=O)N3CCCC3)cc2)no1`, the INHIBITION is listed as -81%.
The result for `c1cn2c(n1)CN(Cc1ccsc1)CC(Cn1cncn1)C2` (configuration not stated) reads 49.7%.
The result for `c1cc(CNCc2ccnc(N3CCOCC3)c2)c2c(c1)OCCCO2` reads 26.4%; that for `Cc1cc(C(=O)N2CCC(c3nnc(Cn4ccnc4)n3C)CC2)cs1`, -40.5%.
The result for `CC(Cn1cncn1)NC(=O)NCC(C)(C)c1ccc(F)cc1` (configuration not stated) reads 64.5%; that for `CC(C)C(=O)N1CCCC(c2cc(C(F)F)n3ncnc3n2)C1` (configuration not stated), 39.8%; that for `CC(C)c1cc(C(=O)NCCN2CCOCC2)nc(N2CCCC2)n1`, 51.6%.
With `Cc1ccc(CC(=O)N2CCOCC2c2c(C)n[nH]c2C)cc1` (configuration not stated), the INHIBITION worked out at 67.5%.
The result for `CCn1cc(CN2CCCN(C(=O)c3ccoc3C)CC2)cn1` reads -19.9%; that for `COCCN1CCC(CNC(=O)c2cc(Cl)c[nH]2)CC1`, 72.3%; that for `CC(C)c1cc(N(C)Cc2cc(C3CC3)on2)n2nccc2n1`, 32.5%.
The result for `Cc1cnn(-c2ccc(C(=O)N3CCCC(n4ccnc4C)C3)cc2)c1` (configuration not stated) reads 0.411%.
The result for `CN1CCN(C2COC3(CCN(Cc4cccs4)CC3)C2)CC1` (configuration not stated) reads 1.94%; that for `O=C1Nc2ccccc2CNC12CCN(CC1CCNC1)CC2` (configuration not stated), 29.2%.
On to `COC(=O)N1CCC2(CC1)CC(c1ccccc1)CN(C)C2` (configuration not stated), for which the INHIBITION came out at 39.4%.
The result for `O=C(CC1CC1)N[C@@H]1CN(c2ncccn2)C[C@@H]2CCCO[C@@H]21` reads -29.3%; that for `CCCOCCOC(=O)c1ccc2c(c1)[nH]c(=O)n2C`, 26.6%.
The result for `CN(C)c1ccc(CC2CCN(c3cnccn3)CC2)nn1` reads -18.8%; that for `CNC(=O)[C@@]12CCO[C@@H]1CCN(S(=O)(=O)c1cccc(C)c1)C2`, 38.7%; that for `CCOc1cccc(C(=O)NCCC(=O)Nc2ccncc2)c1`, 46.6%.
The result for `O=C(N1CCCC1)N1Cc2nccn2CC(CN2CCCC2)C1` (configuration not stated) reads 42.6%.
For `Cc1cccc(CNCC2COC3(CCCC3)O2)c1C` (configuration not stated), the INHIBITION came to 50%.
The result for `O=C(C[S+]([O-])Cc1c(Cl)cccc1Cl)N1CCc2sccc2C1` (configuration not stated) reads 50.5%; that for `Cc1c(C(=O)N[C@@H]2CC[C@@H](N3CCCC3)[C@@H]2O)[nH]c2ccc(F)cc12`, 29.5%; that for `COCCSCC(=O)NCc1ccc(N(C)C)nc1`, 43.5%.
The result for `COc1ncccc1C(=O)N1CCCC1c1nc(-c2ccccc2)n[nH]1` (configuration not stated) reads 47.6%; that for `CCOCc1nn(C)c2c1CN(Cc1cccs1)CC2`, 32.1%; that for `CO[C@H]1CCN(C2CCOCC2)C[C@@H]1Cc1ccccc1`, -8.51%.
The result for `c1cnc(N2CCC3(CCN(CC4CC4)CC3)CC2)nc1` reads -5.69%.
With `CCC(O)CNc1nccc(-c2ccc(C)nc2C)n1` (configuration not stated), the INHIBITION is -8.9%.
The result for `Cc1nn(C)c(C)c1OCC(=O)NCC(O)c1ccccc1F` (configuration not stated) reads 57.5%.
The result for `CN1CC(c2ccccc2)CC2(CCN(Cc3ncc[nH]3)CC2)C1` (configuration not stated) reads 49.9%; that for `Cc1ccc(CNc2cc3[nH]c(O)nc3cc2C)cc1`, -46.3%; that for `CCN1CCOCC2(CCCN(C(=O)c3ccncc3F)C2)C1` (configuration not stated), 27.2%.
`CCOC(=O)c1c(NC(=O)CN2CCN(C(C)=O)CC2)sc(C)c1C`: the INHIBITION came to -13.5%.
The result for `CN1CCOC(CN(C(=O)COc2ccccc2)c2nccs2)C1` (configuration not stated) reads -2.53%; that for `CCCN1CCN(C(=O)c2cnc(C)nc2)[C@H]2CS(=O)(=O)C[C@H]21`, 2.15%; that for `CC(C)Nc1nc(N2CCCC2)nc2c1CCN(S(C)(=O)=O)CC2`, 35.2%.
The result for `Cc1cccc(N2CCN(CCC(=O)NCc3cnc(C)cn3)CC2)c1` reads 45.8%; that for `Cc1nc(C)c(S(=O)(=O)NC(=O)c2sccc2C)s1`, 51.5%; that for `COc1cc(C(=O)N2CCC(O)(CN3CCOCC3)C(C)(C)C2)ccn1` (configuration not stated), 7.93%.
The result for `CCS(=O)(=O)CCCN1CCSCC1c1ccc(Cl)cc1` (configuration not stated) reads 56.5%; that for `O=C(c1ccccc1)N1C[C@H]2CC[C@@H](C1)N(Cc1cc(F)ccc1Cl)C2`, 25%.
Consider `Cn1cc(CN2CCCC23CCN(c2nc4ccccc4s2)CC3)cn1`, for which the INHIBITION is reported as 47%.
The result for `O=C(NCC1CCS(=O)(=O)C1)N(Cc1ccncc1)C1CC1` (configuration not stated) reads -1.15%.
The result for `O=c1[nH]c(NC2CCCC2)nc2nccc(-c3ccco3)c12` reads -37.9%.
The result for `O=C1COC2(CCN(c3ccccn3)CC2)CN1Cc1ccccn1` reads 16.6%; that for `CCCc1cc(=O)[nH]c(-c2ccccc2CN(C)CCn2cccn2)n1`, 16.1%; that for `O=C(Cc1ccc2c(c1)CCCC2)Nc1cccnc1N1CCSCC1`, 53.5%.
Regarding `Cc1cc(C(=O)NS(C)(=O)=O)ccc1I`, the INHIBITION is on record as 52%.
The result for `CC(C)CC(=O)N1C[C@H]2CCCN(S(=O)(=O)c3ccc(Cl)s3)[C@H]2C1` reads -29.9%; that for `CNC(=O)[C@H]1C[C@@H]2CCN(Cc3nccs3)C[C@H]2O1`, 26.4%; that for `O=C1CC(N(C(=O)CCc2cc(F)ccc2F)C2CC2)C(=O)N1` (configuration not stated), 22.2%.
The result for `OC1(CN2CCC(Cc3ncccn3)CC2)CCCCC1` reads 14.6%; that for `Cc1cc(C2CCCN2CC(=O)N(CCC#N)c2ccccc2F)on1` (configuration not stated), 26.8%.
The result for `COc1cc(N2CCO[C@H]3[C@@H](Oc4cccnc4)CC[C@@H]32)ncn1` reads 23.5%; that for `CCN(Cc1nc(COC)no1)Cc1cc2ccc(F)cc2[nH]c1=O`, 0.546%.
With `CCN1C(=O)CCC12CCCN(Cc1nccs1)CC2` (configuration not stated), the INHIBITION was found to be 59.7%.
On to `Cc1nc(CN2CCCC2c2noc(C3CC3)n2)nc2ccccc12` (configuration not stated), for which the INHIBITION worked out at 80.25%.
The result for `NC(=O)N1C[C@H]2CN(Cc3nccs3)C[C@H]2C1` reads 14.8%; that for `C[C@]1(O)CCN(Cc2nccs2)C[C@@H]1Oc1cccc(F)c1`, 26.3%.
Turning to `O=c1[nH]cnc2c1CCN(S(=O)(=O)c1cccc(OC(F)(F)F)c1)C2`, the INHIBITION was -23.7%.
For `CCn1ccnc1CN(C)c1cc(OC)ncn1`, the INHIBITION is 58.2%.
The result for `CCn1cc(NC(=O)NCCN2CCCCCC2=O)cn1` reads 7.24%.
